Data from PubChem BioAssay (Tox21).
Where “and” joins values, the source holds several entries; their conditions need not be identical. Equal entries are not always repeated. Results filed as inconclusive are left out. Where a call stands in place of a potency, no number is given. The source holds several records for some structures; these can differ, active in one and inactive in another. Calls of active or inactive are those of the source. Unless noted, calls follow the shape of the full dose curve.

Legend:
[1] = Nuclear factor erythroid 2-related factor 2/antioxidant responsive element (Nrf2/ARE) small molecule agonists: qHTS cell viability counter screen in human keratinocytes (AID 1919968; active = well fitted curve in the direction sought with a large enough effect in the repeat runs; an effect the other way counts as inactive or inconclusive; also: nearly all actives have a fitted effect of over 55% in size; also: potency is read from the fitted curve at half-maximal effect)
In short: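 CellTiter-Fluor fluorescence, read 1 h after reagent, gave viability in the same wells as the ARE-luciferase assay. KeratinoSens cells (1,500/well) had 23 h compound exposure at 37 C/5% CO2 following 5 h plating.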

[2] = Nuclear factor erythroid 2-related factor 2/antioxidant responsive element (Nrf2/ARE) small molecule agonists: luciferase reporter gene qHTS assay in human keratinocytes (AID 1919969); also: nearly all actives have a fitted effect of over 35% in size; also: potency is read from the fitted curve at half-maximal effect
[3] = target: Gonadotropin-releasing hormone receptor (Homo sapiens) (UniProt P30968); assay: Human gonadotropin-releasing hormone receptor (GnRHR) small molecule agonists, calcium flux assay in GnRHR-HEK293 cells (AID 1920063); also: nearly all actives have a fitted effect of over 35% in size
In short: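 Agonist mode: compounds at 15 concentrations, in triplicate, went onto calcium dye-loaded GnRHR-HEK293 cells. Intracellular calcium was then followed as 480/540 nm fluorescence at 1 s intervals over 3 min.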

[4] = target: KiSS-1 receptor (Homo sapiens) (UniProt Q969F8); assay: Human kisspeptin (KISS1R) small molecule agonists, calcium flux assay in KISS1R-HEK293 cells (AID 1920064; active = well fitted curve in the direction sought with a large enough effect in the repeat runs; an effect the other way counts as inactive or inconclusive)
In short: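 Agonist mode: intracellular calcium rise tracked at 1 s intervals over 3 min (480/540 nm) immediately after compound addition to dye-loaded KISS1R-HEK293 stable cells. Each compound tested at 15 concentrations in triplicate.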

[5] = G protein-coupled receptor (GPCR) small molecule agonists, calcium flux assay: HEK293 wild type cell line counter screen (AID 1920065)
In short: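 Calcium flux counter screen: compound added in agonist mode at 15 concentrations in triplicate to dye-loaded parental HEK293 cells. Fluorescence (480/540) read kinetically for 3 min; ATP served as positive control.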

[6] = p53 small molecule agonists, cell-based qHTS assay with human liver microsomes (AID 1963577)
In short: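 p53RE-bla reporter cells were pre-incubated 5 h at 37 C, then treated with compounds plus human liver microsomes (0.5 mg/mL final) and NADPH (0.5 mg/mL final) for 16 h at 37 C. Beta-lactamase activity was read by LiveBLAzer fluorescence after 2 h at room temperature.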

[7] = p53 small molecule agonists, cell-based qHTS assay with rat liver microsomes (AID 1963578)
In short: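 p53RE-bla cells were exposed to compounds together with rat liver microsomes (0.5 mg/mL final) and NADPH (0.5 mg/mL final) for 16 h at 37 C, then read by LiveBLAzer beta-lactamase fluorescence after 2 h at room temperature.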

[8] = p53 small molecule agonists, cell-based qHTS assay with human liver microsomes: qHTS cell viability counter screen (AID 1963579); also: nearly all actives have a fitted effect of over 45% in size; also: potency is read from the fitted curve at half-maximal effect
In short: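 p53RE-bla cells (4,000/well) were pre-incubated 5 h at 37 C, then given compounds in DMSO plus human liver microsomes (0.5 mg/mL final) and NADPH (0.5 mg/mL final) for 16 h at 37 C. Viability was read by CellTiter-Glo luminescence.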

[9] = p53 small molecule agonists, cell-based qHTS assay with rat liver microsomes: qHTS cell viability counter screen (AID 1963580); also: nearly all actives have a fitted effect of over 45% in size
In short: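 Luminescent ATP readout (CellTiter-Glo, 30 min at room temperature) reports viability of p53RE-bla HCT-116 cells after 16 h at 37 C with test compounds under metabolic activation by rat liver microsomes and NADPH at 0.5 mg/mL final each.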

[10] = p53 small molecule agonists, cell-based qHTS assay: qHTS cell viability counter screen (AID 1963581); also: nearly all actives have a fitted effect of over 45% in size
In short: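 Counter screen read by CellTiter-Glo luminescence (ATP content, 30 min at room temperature), run in the same wells as the beta-lactamase reporter read. HCT-116 p53RE-bla cells saw compounds for 16 h at 37 C.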

[11] = p53 small molecule agonists, cell-based qHTS assay (AID 1963582; active = well fitted activation curve with a large enough effect in the signal ratio in the repeat runs, not every such curve was filed as active; the % refers to the signal ratio)
In short: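 Read-out is beta-lactamase FRET fluorescence after 2 h at room temperature with LiveBLAzer B/G substrate. p53 response element-bla cells were treated 16 h at 37 C with compounds in DMSO, added 5 h after seeding.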

[12] = target: 5-hydroxytryptamine receptor 2A (Homo sapiens) (UniProt P28223); assay: 5-hydroxytryptamine receptor 2A (HTR2A) small molecule antagonists, cell-based qHTS assay (AID 1963586); also: nearly all actives have a fitted effect of over 45% in size; also: potency is read from the fitted curve at half-maximal effect
In short: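 CHO cells stably expressing human HTR2A were plated for 18 h at 37 C, then loaded with calcium dye for 1 h. Compounds were preincubated 5 min at room temperature before DOI (4 nM solution) was added. Kinetic fluorescence was read for 3 min.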

[13] = target: 5-hydroxytryptamine receptor 2A (Homo sapiens) (UniProt P28223); assay: 5-hydroxytryptamine receptor 2A (HTR2A) small molecule agonists, cell-based qHTS assay (AID 1963587); also: nearly all actives have a fitted effect of over 30% in size
In short: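 HTR2A-CHO cells, plated 18 h at 37 C/5% CO2, dye-loaded 1 h at 37 C; compounds in DMSO added by pin tool (agonist mode). Intracellular calcium flux read as kinetic fluorescence on FDSS over 2 min at 1 s intervals.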

[14] = target: Muscarinic acetylcholine receptor M1 (Homo sapiens) (UniProt P11229); assay: Cholinergic receptor muscarinic 1 (CHRM1) small molecule antagonists, cell-based qHTS assay (AID 1963588); also: nearly all actives have a fitted effect of over 40% in size
In short: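 Compounds were tested at 15 concentrations in three independent runs. Dye-loaded CHRM1-CHO cells were exposed 5 min at room temperature before stimulation by acetylcholine added at 50nM. Intracellular calcium was read kinetically on FDSS for 3 min.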

[15] = target: Muscarinic acetylcholine receptor M1 (Homo sapiens) (UniProt P11229); assay: Cholinergic receptor muscarinic 1 (CHRM1) small molecule agonists, cell-based qHTS assay (AID 1963589); also: nearly all actives have a fitted effect of over 35% in size
In short: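 Agonist-mode calcium-flux screen: compounds at 15 concentrations, three independent runs, were pin-transferred onto dye-loaded human CHRM1-CHO cells. Fluorescence was then recorded kinetically every second over minutes.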

[16] = cAMP Responsive Elements (CRE) small molecule agonists, cell-based qHTS assay (AID 1963590)
In short: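 Agonist mode: compound added to CRE-bla HEK 293T cells (2,000/well, 18 h after plating) for 3 h at 37 C/5% CO2. Reporter activity detected via FRET beta-lactamase substrate, 2 h room-temperature loading.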

[17] = target: Beta-2 adrenergic receptor (Homo sapiens) (UniProt P07550); assay: Adrenergic beta2 receptor (ADRB2) small molecule antagonists, cell-based qHTS assay (AID 1963592); also: series mostly up to about 92 µM; nearly all actives have a fitted effect of over 50% in size
In short: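 Assay format: CHO-ADRB2 cells, 18-20hr seeding at 37C/5% CO2, then compound plus 1nM isoproterenol agonist mix for 0.5hr RT. Homogeneous time-resolved fluorescence cAMP detection after 1hr, expressed as 665/615 nm ratio.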

[18] = target: D(2) dopamine receptor (Homo sapiens) (UniProt P14416); assay: Dopamine D2 receptor (DRD2) small molecule agonists, cell-based qHTS assay (AID 1963594); also: nearly all actives have a fitted effect of over 35% in size
In short: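 HEK293 cells stably expressing DRD2 were cultured 24 h at 37 C, then given Ro20-1724 (0.1 mM final) and compounds for 10 min at room temperature. NKH477 (200nM) was then added for 30 min. cAMP was read by HTRF.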

[19] = target: D(2) dopamine receptor (Homo sapiens) (UniProt P14416); assay: Dopamine D2 receptor (DRD2) small molecule antagonists, cell-based qHTS assay (AID 1963595; active = well fitted inhibition curve with a large enough effect in the signal ratio in the repeat runs, with a control signal flat; the % refers to the signal ratio)
In short: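 HEK293 cells stably expressing DRD2 were preincubated with 0.1 mM Ro20-1724, then with compound for 10 min at room temperature. Cells were stimulated with 200 nM NKH477 plus 12 nM quinpirole for 30 min, and cAMP was read by HTRF.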

[20] = cAMP Responsive Elements (CRE) small molecule antagonists, cell-based qHTS assay (AID 1963591; active = well fitted inhibition curve with a large enough effect in the signal ratio in the repeat runs, not every such curve was filed as active; the % refers to the signal ratio)
In short: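 Antagonist mode: compounds are added alongside the adenylyl cyclase activator NKH477 (0.25 uM final) to CRE-bla HEK293T cells for 3 h. LiveBLAzer FRET substrate, 2 h at room temperature, reports bla expression.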

Chain of Gonadotropin-releasing hormone receptor (Homo sapiens) (P30968 whole entry, looked up): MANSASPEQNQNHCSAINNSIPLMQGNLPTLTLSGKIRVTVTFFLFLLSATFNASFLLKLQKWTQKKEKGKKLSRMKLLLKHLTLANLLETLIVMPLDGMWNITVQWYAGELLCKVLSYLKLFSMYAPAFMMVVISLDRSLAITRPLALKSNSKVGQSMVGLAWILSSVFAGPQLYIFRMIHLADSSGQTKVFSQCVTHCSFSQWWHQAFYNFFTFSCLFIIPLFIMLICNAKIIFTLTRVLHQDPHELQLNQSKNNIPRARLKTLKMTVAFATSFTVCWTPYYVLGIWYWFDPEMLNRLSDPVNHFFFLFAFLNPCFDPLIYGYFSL
Chain of KiSS-1 receptor (Homo sapiens) (Q969F8 whole entry, looked up): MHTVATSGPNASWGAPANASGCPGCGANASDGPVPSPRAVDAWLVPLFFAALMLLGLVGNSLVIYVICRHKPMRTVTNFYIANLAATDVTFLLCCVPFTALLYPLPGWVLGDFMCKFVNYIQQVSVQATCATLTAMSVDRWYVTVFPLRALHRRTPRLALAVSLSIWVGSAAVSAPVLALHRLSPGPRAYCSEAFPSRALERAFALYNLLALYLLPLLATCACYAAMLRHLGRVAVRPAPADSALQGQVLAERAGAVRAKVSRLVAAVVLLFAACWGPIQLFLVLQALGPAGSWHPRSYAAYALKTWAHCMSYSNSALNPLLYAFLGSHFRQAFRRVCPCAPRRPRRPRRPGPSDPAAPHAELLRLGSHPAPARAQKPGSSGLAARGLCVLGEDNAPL
Chain of D(2) dopamine receptor (Homo sapiens) (P14416 whole entry, looked up): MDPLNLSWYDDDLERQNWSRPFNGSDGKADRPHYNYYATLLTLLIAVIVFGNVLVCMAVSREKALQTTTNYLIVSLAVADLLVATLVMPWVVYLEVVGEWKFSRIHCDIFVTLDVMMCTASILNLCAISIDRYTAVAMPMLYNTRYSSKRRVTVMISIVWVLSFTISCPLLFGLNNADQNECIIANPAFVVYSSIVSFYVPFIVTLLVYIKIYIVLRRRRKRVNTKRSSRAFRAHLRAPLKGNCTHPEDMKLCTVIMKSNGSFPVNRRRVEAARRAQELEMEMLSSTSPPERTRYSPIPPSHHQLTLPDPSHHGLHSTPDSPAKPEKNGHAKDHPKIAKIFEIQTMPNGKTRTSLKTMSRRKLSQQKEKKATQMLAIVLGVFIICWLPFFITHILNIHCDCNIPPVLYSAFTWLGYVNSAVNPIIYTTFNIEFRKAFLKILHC
Chain of 5-hydroxytryptamine receptor 2A (Homo sapiens) (P28223 whole entry, looked up): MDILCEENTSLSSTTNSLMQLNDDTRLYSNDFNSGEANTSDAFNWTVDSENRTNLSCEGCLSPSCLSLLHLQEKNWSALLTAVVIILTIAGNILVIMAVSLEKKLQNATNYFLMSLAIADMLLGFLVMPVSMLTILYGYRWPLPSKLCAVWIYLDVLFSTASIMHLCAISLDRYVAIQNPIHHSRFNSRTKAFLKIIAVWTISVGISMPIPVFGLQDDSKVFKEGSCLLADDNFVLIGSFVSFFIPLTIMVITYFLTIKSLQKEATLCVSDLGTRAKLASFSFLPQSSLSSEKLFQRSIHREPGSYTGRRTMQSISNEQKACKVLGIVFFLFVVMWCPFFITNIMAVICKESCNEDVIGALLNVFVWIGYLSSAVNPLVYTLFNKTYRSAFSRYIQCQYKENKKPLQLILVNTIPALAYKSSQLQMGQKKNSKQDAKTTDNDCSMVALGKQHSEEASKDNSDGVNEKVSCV
Chain of Muscarinic acetylcholine receptor M1 (Homo sapiens) (P11229 whole entry, looked up): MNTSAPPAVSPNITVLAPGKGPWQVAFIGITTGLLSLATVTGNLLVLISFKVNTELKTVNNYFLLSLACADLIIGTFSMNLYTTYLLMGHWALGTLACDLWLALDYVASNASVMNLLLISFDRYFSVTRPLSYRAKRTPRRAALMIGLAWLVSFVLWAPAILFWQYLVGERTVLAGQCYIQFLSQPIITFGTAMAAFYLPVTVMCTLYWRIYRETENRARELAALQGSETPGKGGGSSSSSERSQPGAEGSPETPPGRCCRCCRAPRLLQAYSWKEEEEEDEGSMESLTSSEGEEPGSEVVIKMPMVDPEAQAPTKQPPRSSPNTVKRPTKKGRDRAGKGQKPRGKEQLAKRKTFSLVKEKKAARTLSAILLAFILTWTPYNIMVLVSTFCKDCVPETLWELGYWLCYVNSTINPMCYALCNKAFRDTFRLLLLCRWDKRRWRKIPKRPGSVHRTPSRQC
Chain of Beta-2 adrenergic receptor (Homo sapiens) (P07550 whole entry, looked up): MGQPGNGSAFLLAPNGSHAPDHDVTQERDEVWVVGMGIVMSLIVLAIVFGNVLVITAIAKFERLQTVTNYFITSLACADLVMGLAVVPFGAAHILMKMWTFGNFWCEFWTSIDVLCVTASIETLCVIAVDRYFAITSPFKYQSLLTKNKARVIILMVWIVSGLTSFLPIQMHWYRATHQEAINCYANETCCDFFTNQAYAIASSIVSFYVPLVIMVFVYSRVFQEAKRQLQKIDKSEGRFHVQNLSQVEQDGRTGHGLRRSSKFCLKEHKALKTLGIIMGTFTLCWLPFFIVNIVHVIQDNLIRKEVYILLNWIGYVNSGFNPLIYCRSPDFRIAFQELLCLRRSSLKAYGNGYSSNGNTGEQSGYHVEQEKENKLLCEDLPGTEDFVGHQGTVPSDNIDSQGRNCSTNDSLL

| Compound | Potency [1] | Potency [2] | Potency [3] | Potency [4] | Potency [5] | Potency [6] | Potency [7] | Potency [8] | Potency [9] | Potency [10] | Potency [11] | Potency [12] | Potency [13] | Potency [14] | Potency [15] | Potency [16] | Potency [17] | Potency [18] | Potency [19] | Potency [20] |
| --- | --- | --- | --- | --- | --- | --- | --- | --- | --- | --- | --- | --- | --- | --- | --- | --- | --- | --- | --- | --- |
| CCOc1ccc(N)cc1 | inactive | inactive | inactive | inactive | inactive | inactive | inactive | inactive | inactive | inactive | inactive | inactive | inactive | inactive | inactive | inactive | inactive | inactive | inactive |  |
| O=P(O)(O)CN(CP(=O)(O)O)CP(=O)(O)O | inactive | inactive | inactive | inactive | inactive | inactive | inactive | inactive | inactive | inactive | inactive | inactive | inactive | inactive | inactive |  | inactive | inactive | inactive | inactive |
| COCC(=O)N(c1c(C)cccc1C)[C@H](C)C(=O)OC | inactive | inactive | inactive | inactive | inactive | inactive | inactive | inactive | inactive | inactive | inactive | inactive | inactive | inactive | inactive |  | inactive | inactive | inactive | inactive |
| O=C(O)C(Cl)Br (stereo unspecified) | inactive | inactive | inactive | inactive | inactive | inactive | inactive | inactive | inactive | inactive | inactive | inactive | inactive | inactive | inactive | inactive | inactive | inactive | inactive |  |
| C=C(C)[C@@H]1CC=C(C=O)CC1 | inactive | inactive | inactive | inactive | inactive | inactive | inactive | inactive | inactive | inactive | inactive | inactive | inactive | inactive | inactive | inactive |  | inactive | inactive | inactive |
| CC[C@H](N)c1ccccc1 | inactive | inactive | inactive | inactive | inactive | inactive | inactive | inactive | inactive | inactive | inactive | inactive | inactive | inactive | inactive | inactive | inactive |  | inactive | inactive |
| C=C(C#N)CCC#N | inactive | inactive | inactive | inactive | inactive | inactive | inactive | inactive | inactive | inactive | inactive | inactive | inactive | inactive | inactive |  | inactive | inactive | inactive | inactive |
| O=C1CC(=O)NC(=O)N1 | inactive | inactive | inactive | inactive | inactive | inactive | inactive | inactive | inactive | inactive | inactive | inactive | inactive | inactive | inactive |  | inactive | inactive | inactive | inactive |
| Nc1ccc(-c2ccc(N)cc2)cc1 | inactive | inactive | inactive | inactive | inactive | inactive | inactive | inactive | inactive | inactive | inactive | inactive | inactive | inactive | inactive | inactive | inactive | inactive | inactive |  |
| O=NN1CCCC1 | 14.3 µM (active) and inactive | inactive | inactive | inactive | inactive | inactive | inactive | inactive | inactive | inactive | inactive | inactive | inactive | inactive | inactive | inactive | inactive | inactive | inactive |  |
| CCCCOC(=O)c1ccccc1C(=O)OCc1ccccc1 | inactive | inactive and 68.6 µM (active) | inactive | inactive | inactive | inactive | inactive | inactive and 646 nM (active) | inactive | inactive | inactive | inactive and 5.9 nM (active) | inactive | inactive | inactive | inactive | inactive | inactive |  |  |
| Cc1ccc(CCl)cc1 | inactive | inactive | inactive | inactive | inactive | inactive | inactive | inactive | inactive | inactive | inactive | inactive | inactive | inactive | inactive | inactive | inactive |  | inactive | inactive |
| Cc1ccc(-c2nc3ccc(C)cn3c2CC(=O)N(C)C)cc1 | inactive | inactive | inactive | inactive | inactive | inactive | inactive | inactive | inactive | inactive | inactive | inactive | inactive | inactive | inactive | inactive | inactive | inactive | inactive | inactive |
| C#CCOC(C(=O)OCCN(C)C)(c1ccccc1)c1ccccc1 | inactive | inactive | inactive | inactive | inactive | inactive | inactive | inactive | inactive | inactive | inactive | inactive | inactive | inactive | inactive |  | inactive | inactive | inactive | inactive |
| CCc1cccc(C)c1N(C(=O)CCl)C(C)COC (stereo unspecified) | inactive | 57.6 µM (active) | inactive | inactive | inactive | inactive | inactive | inactive | inactive | inactive | inactive | inactive | inactive | inactive | inactive | inactive | inactive | inactive | inactive | inactive |
